Records with an inconclusive call do not appear. Calls of active or inactive are those of the source. Unless noted, calls come from the whole dose curve.
Legend:
[1] = Nuclear factor erythroid 2-related factor 2/antioxidant responsive element (Nrf2/ARE) small molecule agonists: luciferase reporter gene qHTS assay in human keratinocytes (AID 1919969); note: nearly all actives have a fitted effect of over 35% in size
[2] = biological target: Gonadotropin-releasing hormone receptor (Homo sapiens) (UniProt P30968); experiment: Human gonadotropin-releasing hormone receptor (GnRHR) small molecule agonists, calcium flux assay in GnRHR-HEK293 cells (AID 1920063); note: nearly all actives have a fitted effect of over 35% in size
Method in brief: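 GnRHR-HEK293, 1500 cells/well, 18 h 37 C/5% CO2; Ca dye 1 h 37 C; cpd pinned (DMSO), agonist mode; kinetic FL 480/540, 3 min, 1 s reads; 15 conc, n=3.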

[3] = biological target: KiSS-1 receptor (Homo sapiens) (UniProt Q969F8); experiment: Human kisspeptin (KISS1R) small molecule agonists, calcium flux assay in KISS1R-HEK293 cells (AID 1920064; active = well fitted activation curve with a large enough effect in the repeat runs)
Method in brief: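 Stable human KISS1R HEK293 line; 18 h plating, 37 C/5% CO2; calcium dye 1 h 37 C; compound pin transfer; kinetic fluorescence Ex/Em 480/540, 3 min.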

[4] = G protein-coupled receptor (GPCR) small molecule agonists, calcium flux assay: HEK293 wild type cell line counter screen (AID 1920065)
Method in brief: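 Kinetic fluorescence at Ex/Em 480/540, recorded every second over 3 min, served as the read-out after compound addition. Each compound was tested at 15 concentrations in triplicate on cells pre-loaded with calcium dye for 1 h.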

[5] = p53 small molecule agonists, cell-based qHTS assay with human liver microsomes (AID 1963577);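 note: p53 response element beta-lactamase reporter cells with liver microsomes plus NADPH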
Method in brief: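 16 h, 37 C exposure of p53RE-bla cells to compounds with human liver microsomes and NADPH (0.5 mg/mL final each); detection via LiveBLAzer mixture, 2 h dark at room temperature.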

[6] = p53 small molecule agonists, cell-based qHTS assay with rat liver microsomes (AID 1963578)
Method in brief: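 With rat liver microsomes and NADPH present (0.5 mg/mL final each), p53RE-bla cells are treated with compound for 16 h at 37 C. LiveBLAzer detection mixture is then applied for 2 h at room temperature in the dark.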

[7] = p53 small molecule agonists, cell-based qHTS assay with human liver microsomes: qHTS cell viability counter screen (AID 1963579); note: nearly all actives have a fitted effect of over 45% in size
Method in brief: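 In this multiplexed counter screen, the reporter plates were subsequently treated with CellTiter-Glo so that cell viability, reflected by luminescence, could be recorded for p53RE-bla cells dosed 16 h with compounds under microsomal activation (HLM and NADPH).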

[8] = p53 small molecule agonists, cell-based qHTS assay with rat liver microsomes: qHTS cell viability counter screen (AID 1963580); note: nearly all actives have a fitted effect of over 45% in size
Method in brief: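 Viability is assessed in parallel with the p53 reporter read: HCT-116 p53RE-bla cells receive compounds plus rat microsomes and NADPH (0.5 mg/mL final apiece), incubate 16 h at 37 C, and then CellTiter-Glo luminescence is recorded.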

[9] = p53 small molecule agonists, cell-based qHTS assay: qHTS cell viability counter screen (AID 1963581); note: nearly all actives have a fitted effect of over 45% in size
Method in brief: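 HCT-116 p53RE-bla cells, 4,000/well, plated 5 h before compound pin transfer; 16 h at 37 C; bla substrate 2 h RT; then CellTiter-Glo, 30 min RT, luminescence.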

[10] = p53 small molecule agonists, cell-based qHTS assay (AID 1963582; active = well fitted activation curve with a large enough effect in the signal ratio in the repeat runs, not every such curve was filed as active; the % refers to the signal ratio)
Method in brief: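 Reporter line: p53RE-bla. Pre-incubation 5 h, 37 C, 5% CO2; compound (DMSO, pin tool) 16 h, 37 C; B/G FRET substrate 2 h RT; fluorescence intensity read.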

[11] = biological target: 5-hydroxytryptamine receptor 2A (Homo sapiens) (UniProt P28223); experiment: 5-hydroxytryptamine receptor 2A (HTR2A) small molecule agonists, cell-based qHTS assay (AID 1963587); note: nearly all actives have a fitted effect of over 30% in size
Method in brief: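 CHO cells stably expressing human HTR2A, plated 18 h, loaded with calcium dye 1 h at 37 C. Agonist mode: compounds added and intracellular calcium fluorescence recorded kinetically for 2 min at 1 sec intervals.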

[12] = biological target: Muscarinic acetylcholine receptor M1 (Homo sapiens) (UniProt P11229); experiment: Cholinergic receptor muscarinic 1 (CHRM1) small molecule antagonists, cell-based qHTS assay (AID 1963588); note: nearly all actives have a fitted effect of over 40% in size; note: potency is the fitted concentration of half-maximal effect
Method in brief: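 CHRM1-CHO calcium-flux assay, antagonist mode. Cells were seeded 18 h, dye-loaded 1 h at 37 C and given compound for 5 min at RT, then acetylcholine was added at 50nM. FDSS fluorescence was read 3 min; 15 concentrations, three runs.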

[13] = biological target: Muscarinic acetylcholine receptor M1 (Homo sapiens) (UniProt P11229); experiment: Cholinergic receptor muscarinic 1 (CHRM1) small molecule agonists, cell-based qHTS assay (AID 1963589); note: nearly all actives have a fitted effect of over 35% in size
Method in brief: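 Human M1 in stable CHO line; 18 h plating, 1 h dye load 37 C; cpd added (agonist mode); Ca2+ fluorescence kinetic read, 1 s intervals; 15 conc, 3 runs.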

[14] = biological target: Beta-2 adrenergic receptor (Homo sapiens) (UniProt P07550); experiment: Adrenergic beta2 receptor (ADRB2) small molecule antagonists, cell-based qHTS assay (AID 1963592); note: series mostly up to about 92 µM; nearly all actives have a fitted effect of over 50% in size
Method in brief: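 Cells (CHO, stable ADRB2 overexpression) incubated 18-20hr at 37C; compounds added from DMSO; agonist mix (1nM isoproterenol, 100uM IBMX, 25uM Ro-20-1724) added; 0.5hr RT; d2-cAMP and anti-cAMP-cryptate added; 1hr RT; 665/615 nm read.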

[15] = biological target: Beta-2 adrenergic receptor (Homo sapiens) (UniProt P07550); experiment: Adrenergic beta2 receptor (ADRB2) small molecule agonists, cell-based qHTS assay (AID 1963593);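 note: CHO cells stably overexpressing human ADRB2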
Method in brief: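 CHO cells stably over-expressing ADRB2 were plated overnight at 37C, then dosed with compounds plus a stimulation mix containing 100uM IBMX and 25uM Ro-20-1724 for 0.5hr at room temperature. cAMP was measured by HTRF competition, 1hr.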

[16] = biological target: D(2) dopamine receptor (Homo sapiens) (UniProt P14416); experiment: Dopamine D2 receptor (DRD2) small molecule agonists, cell-based qHTS assay (AID 1963594); note: nearly all actives have a fitted effect of over 35% in size
Method in brief: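 HEK293 cells stably expressing human DRD2, pre-treated with PDE inhibitor Ro20-1724 (0.1 mM final) and compound 10 min at room temperature, then stimulated with NKH477 (200nM […]) for 30 min. cAMP read by HTRF (665/620 nm).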

[17] = biological target: D(2) dopamine receptor (Homo sapiens) (UniProt P14416); experiment: Dopamine D2 receptor (DRD2) small molecule antagonists, cell-based qHTS assay (AID 1963595; active = well fitted inhibition curve with a large enough effect in the signal ratio in the repeat runs, with a control signal flat; the % refers to the signal ratio)
Method in brief: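 Stable D2 receptor HEK293 line, 24 h after seeding. Compound preincubated 10 min, then quinpirole (12 nM) with forskolin analogue NKH477 (200 nM), 30 min, room temperature. Detection by time-resolved FRET of cAMP.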

[18] = biological target: 5-hydroxytryptamine receptor 2A (Homo sapiens) (UniProt P28223); experiment: 5-hydroxytryptamine receptor 2A (HTR2A) small molecule antagonists, cell-based qHTS assay (AID 1963586); note: nearly all actives have a fitted effect of over 45% in size
Method in brief: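 Antagonist-mode intracellular calcium assay: DOI (4 nM) added after 5 min compound pre-incubation at room temperature to dye-loaded HTR2A-CHO cells. Fluorescence followed for 3 min, sampled every second.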

[19] = cAMP Responsive Elements (CRE) small molecule agonists, cell-based qHTS assay (AID 1963590)
Method in brief: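 HEK 293T CRE-bla, 2,000 cells/well, 18 h preincubation 37 C/5% CO2; cpds (DMSO) pinned, 3 h; LiveBLAzer B/G FRET substrate, 2 h RT.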

[20] = cAMP Responsive Elements (CRE) small molecule antagonists, cell-based qHTS assay (AID 1963591; active = well fitted inhibition curve with a large enough effect in the signal ratio in the repeat runs, not every such curve was filed as active; the % refers to the signal ratio)
Method in brief: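 Beta-lactamase reporter read by FRET substrate (LiveBLAzer B/G) after 2 h at room temperature. CRE-bla HEK293T cells had received compound plus 0.25 uM (final) NKH477 for 3 h at 37 °C.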
% is set by controls: 0 for no effect and ±100 for the full control effect.

Sequence of 5-hydroxytryptamine receptor 2A (Homo sapiens) (P28223 whole entry, looked up): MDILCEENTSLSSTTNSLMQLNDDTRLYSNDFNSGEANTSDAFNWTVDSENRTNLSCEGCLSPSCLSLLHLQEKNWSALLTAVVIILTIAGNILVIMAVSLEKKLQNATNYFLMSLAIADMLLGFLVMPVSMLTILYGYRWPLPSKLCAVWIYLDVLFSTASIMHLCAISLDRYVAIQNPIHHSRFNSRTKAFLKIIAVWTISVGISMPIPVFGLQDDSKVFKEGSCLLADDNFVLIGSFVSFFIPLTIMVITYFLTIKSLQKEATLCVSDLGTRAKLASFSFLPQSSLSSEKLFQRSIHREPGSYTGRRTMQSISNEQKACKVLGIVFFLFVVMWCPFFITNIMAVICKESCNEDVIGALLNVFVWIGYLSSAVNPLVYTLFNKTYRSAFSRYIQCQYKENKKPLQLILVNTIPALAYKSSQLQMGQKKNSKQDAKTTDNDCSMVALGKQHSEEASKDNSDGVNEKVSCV
Sequence of D(2) dopamine receptor (Homo sapiens) (P14416 whole entry, looked up): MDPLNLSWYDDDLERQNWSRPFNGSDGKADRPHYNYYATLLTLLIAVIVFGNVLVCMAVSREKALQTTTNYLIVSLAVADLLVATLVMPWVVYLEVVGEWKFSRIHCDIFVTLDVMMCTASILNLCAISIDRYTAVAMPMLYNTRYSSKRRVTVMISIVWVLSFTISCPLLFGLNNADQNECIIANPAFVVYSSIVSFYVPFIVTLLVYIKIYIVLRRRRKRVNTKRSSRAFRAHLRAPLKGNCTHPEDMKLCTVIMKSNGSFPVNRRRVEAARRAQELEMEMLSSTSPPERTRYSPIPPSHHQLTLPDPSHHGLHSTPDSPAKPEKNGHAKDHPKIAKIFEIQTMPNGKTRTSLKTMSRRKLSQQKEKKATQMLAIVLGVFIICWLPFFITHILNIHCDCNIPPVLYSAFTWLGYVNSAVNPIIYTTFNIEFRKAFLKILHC
Sequence of KiSS-1 receptor (Homo sapiens) (Q969F8 whole entry, looked up): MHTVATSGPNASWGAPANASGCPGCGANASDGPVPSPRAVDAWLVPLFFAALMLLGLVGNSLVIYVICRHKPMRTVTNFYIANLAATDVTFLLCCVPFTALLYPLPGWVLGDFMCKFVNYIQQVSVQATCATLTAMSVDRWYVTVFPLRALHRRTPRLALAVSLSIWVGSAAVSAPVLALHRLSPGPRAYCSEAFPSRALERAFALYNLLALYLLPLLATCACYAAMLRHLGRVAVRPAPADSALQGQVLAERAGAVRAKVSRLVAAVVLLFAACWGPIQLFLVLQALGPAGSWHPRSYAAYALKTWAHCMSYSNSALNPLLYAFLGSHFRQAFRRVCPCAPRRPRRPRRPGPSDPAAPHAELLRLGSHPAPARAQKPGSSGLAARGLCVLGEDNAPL
Sequence of Muscarinic acetylcholine receptor M1 (Homo sapiens) (P11229 whole entry, looked up): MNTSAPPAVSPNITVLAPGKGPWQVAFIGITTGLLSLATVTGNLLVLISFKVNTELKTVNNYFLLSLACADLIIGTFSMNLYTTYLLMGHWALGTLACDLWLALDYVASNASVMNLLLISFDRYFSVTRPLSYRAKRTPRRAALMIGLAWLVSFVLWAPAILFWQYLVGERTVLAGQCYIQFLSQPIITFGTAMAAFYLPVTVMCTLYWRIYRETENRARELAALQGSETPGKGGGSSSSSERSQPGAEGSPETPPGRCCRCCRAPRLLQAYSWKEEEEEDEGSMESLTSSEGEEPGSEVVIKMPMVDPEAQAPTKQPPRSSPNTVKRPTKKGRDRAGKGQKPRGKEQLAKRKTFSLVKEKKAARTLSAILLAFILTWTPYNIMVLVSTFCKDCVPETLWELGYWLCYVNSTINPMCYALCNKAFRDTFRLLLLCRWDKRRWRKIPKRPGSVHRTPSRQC
Sequence of Beta-2 adrenergic receptor (Homo sapiens) (P07550 whole entry, looked up): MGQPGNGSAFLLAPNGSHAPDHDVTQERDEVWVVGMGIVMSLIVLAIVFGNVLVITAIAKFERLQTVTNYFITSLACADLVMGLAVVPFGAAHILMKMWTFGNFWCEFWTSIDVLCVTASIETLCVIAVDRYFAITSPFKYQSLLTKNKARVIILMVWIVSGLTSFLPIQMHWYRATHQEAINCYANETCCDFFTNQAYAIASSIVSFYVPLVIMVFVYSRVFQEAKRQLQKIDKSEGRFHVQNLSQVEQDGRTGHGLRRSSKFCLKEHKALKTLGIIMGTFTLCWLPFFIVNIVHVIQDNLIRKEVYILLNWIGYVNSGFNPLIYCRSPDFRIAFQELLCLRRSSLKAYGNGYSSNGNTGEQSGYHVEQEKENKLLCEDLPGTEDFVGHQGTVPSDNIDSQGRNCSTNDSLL
Sequence of Gonadotropin-releasing hormone receptor (Homo sapiens) (P30968 whole entry, looked up): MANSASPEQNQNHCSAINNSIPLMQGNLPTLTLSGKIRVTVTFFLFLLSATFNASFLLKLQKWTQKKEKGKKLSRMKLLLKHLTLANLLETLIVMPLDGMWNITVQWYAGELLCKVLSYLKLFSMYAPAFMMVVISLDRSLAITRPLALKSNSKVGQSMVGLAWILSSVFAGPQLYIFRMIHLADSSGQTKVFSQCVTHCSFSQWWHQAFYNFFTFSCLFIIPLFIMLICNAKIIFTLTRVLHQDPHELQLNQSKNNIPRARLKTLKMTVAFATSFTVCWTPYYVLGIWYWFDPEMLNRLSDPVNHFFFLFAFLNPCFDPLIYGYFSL

O=C(OCCN1CCOCC1)c1cccnc1Nc1cccc(C(F)(F)F)c1
inactive: Potency [1] | Potency [2] | outcome [3] | outcome [4] | Potency [5] | Potency [6] | Potency [7] | Potency [8] | Potency [9] | Potency [10] | Potency [11] | Potency [12] | Potency [13] | Potency [14] | Potency [15] | Potency [16] | Potency [17]

C=CCCCCCCCCC=O
inactive: Potency [1] | Potency [2] | outcome [3] | outcome [4] | Potency [5] | Potency [6] | Potency [7] | Potency [8] | Potency [9] | Potency [10] | Potency [11] | Potency [12] | Potency [13] | Potency [14] | Potency [16] | Potency [17]

C=CC(=O)OCCCl
inactive: Potency [1] | Potency [2] | outcome [3] | outcome [4] | Potency [5] | Potency [6] | Potency [7] | Potency [8] | Potency [9] | Potency [10] | Potency [18] | Potency [11] | Potency [12] | Potency [13] | Potency [19] | Potency [20] | Potency [16] | Potency [17]

COC(=O)c1c(C)cc(O)c(C)c1O
inactive: Potency [1] | Potency [2] | outcome [3] | outcome [4] | Potency [5] | Potency [6] | Potency [7] | Potency [8] | Potency [9] | Potency [18] | Potency [11] | Potency [12] | Potency [13] | Potency [19] | Potency [20] | Potency [15] | Potency [17]

NCCS
inactive: Potency [1] | Potency [2] | outcome [3] | outcome [4] | Potency [5] | Potency [6] | Potency [7] | Potency [8] | Potency [9] | Potency [10] | Potency [18] | Potency [12] | Potency [13] | Potency [19] | Potency [14] | Potency [17]

CCCCOCCOC(=O)COc1ccc(Cl)cc1Cl
inactive: Potency [1] | Potency [2] | outcome [3] | outcome [4] | Potency [5] | Potency [6] | Potency [7] | Potency [8] | Potency [9] | Potency [10] | Potency [18] | Potency [11] | Potency [13] | Potency [15] | Potency [16] | Potency [17]

NC(=O)Nc1ccc(Cl)c(Cl)c1
inactive: Potency [1] | Potency [2] | outcome [3] | outcome [4] | Potency [5] | Potency [6] | Potency [7] | Potency [8] | Potency [9] | Potency [10] | Potency [18] | Potency [11] | Potency [12] | Potency [13] | Potency [19] | Potency [14] | Potency [15] | Potency [16] | Potency [17]

CC1(c2ccccc2)OC(C(=O)O)=CC1=O (centres undefined)
inactive: Potency [1] | Potency [2] | outcome [3] | outcome [4] | Potency [5] | Potency [6] | Potency [7] | Potency [8] | Potency [9] | Potency [10] | Potency [11] | Potency [12] | Potency [13] | Potency [19] | Potency [14] | Potency [15] | Potency [16]

C[N+]1(C)CCC(=C(c2ccccc2)c2ccccc2)CC1
inactive: Potency [1] | Potency [2] | outcome [3] | outcome [4] | Potency [5] | Potency [6] | Potency [7] | Potency [8] | Potency [9] | Potency [10] | Potency [11] | Potency [13] | Potency [19] | Potency [20] | Potency [14] | Potency [15] | Potency [16] | Potency [17]
active: Potency [12] 13 nM

Cc1cc(C(=O)O)ccc1[N+](=O)[O-]
inactive: Potency [1] | Potency [2] | outcome [3] | outcome [4] | Potency [5] | Potency [6] | Potency [7] | Potency [8] | Potency [9] | Potency [10] | Potency [18] | Potency [11] | Potency [13] | Potency [15] | Potency [16] | Potency [17]

NC12CC3CC(CC(C3)C1)C2
inactive: Potency [1] | Potency [2] | outcome [3] | outcome [4] | Potency [5] | Potency [6] | Potency [7] | Potency [8] | Potency [9] | Potency [10] | Potency [19] | Potency [20] | Potency [14] | Potency [15] | Potency [16] | Potency [17]

CCOc1ccccc1O
inactive: Potency [1] | Potency [2] | outcome [3] | outcome [4] | Potency [5] | Potency [6] | Potency [7] | Potency [8] | Potency [9] | Potency [10] | Potency [18] | Potency [11] | Potency [12] | Potency [20] | Potency [14] | Potency [15] | Potency [16] | Potency [17]

Nc1ccc(S(=O)(=O)Nc2ccnn2-c2ccccc2)cc1
inactive: activity, positive = activation [1] 4.54% [at 19 µM] | activity change [2] -0.562% [at 11.8 µM, hits give high values] | activation [3] 15% [at 15.8 µM] | activation [4] 0.406% [at 11.8 µM] | activation [5] 4.03% [at 13.5 µM] | activation [6] 0.115% [at 13.6 µM] | activity change, negative = cytotoxicity [7] 1.97% [at 13.5 µM] | activity change, negative = cytotoxicity [8] -1.12% [at 13.5 µM] | activity change, negative = cytotoxicity [9] -3.47% [at 13.5 µM] | activation [10] 1.07% [at 13.5 µM] | activation [19] -0.057% [at 19 µM] | activity change, negative = inhibition [20] 0.401% [at 18.9 µM] | activity change, negative = inhibition [14] 0.77% [at 19 µM] | Potency [15] | activation [16] -21.6% [at 19 µM] | activity change, negative = inhibition [17] 1.2% [at 18.9 µM]

CCN(CCC#N)c1ccc(N=Nc2ccc([N+](=O)[O-])cc2)cc1
inactive: Potency [1] | Potency [2] | outcome [3] | outcome [4] | Potency [5] | Potency [6] | Potency [7] | Potency [8] | Potency [9] | Potency [18] | Potency [11] | Potency [12] | Potency [13] | Potency [19] | Potency [20] | Potency [14] | Potency [16] | Potency [17]
